Experimental data: PubChem BioAssay AID1117319 (Southern Research Institute, 2015)
Where “and” joins values, the source holds several entries; their conditions need not be identical. Identical values can stand only once. The whole screen tested about 260,000 compounds, of which about 1,500 (0.58%) were called active. Not shown: some 5% with an inconclusive outcome.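 The calls were made as follows: active = inhibition above a set limit at one or more doses, reproduced on every date tested; inconclusive = results disagree between test dates, or hit never tested in dose response; inactive = the rest.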 These entries were drawn from the full list. Results with a measured potency or affinity are listed apart.

Each molecule was assayed against Virion infectivity factor (Human immunodeficiency virus type 1 group M subtype B (isolate BH10)) + Virion infectivity factor (Human immunodeficiency virus type 1 group M subtype B (isolate BRU/LAI)) + Virion infectivity factor (Human immunodeficiency virus type 1 group M subtype B (isolate PCV12)) + Virion infectivity factor (Human immunodeficiency virus type 1 group M subtype B (isolate HXB2)) + DNA dC->dU-editing enzyme APOBEC-3G (Homo sapiens) (UniProt P69720+P69721+P69722+P69723+Q9HC16) (assay: inhibitors of Vif binding to APOBEC3G peptide, primary screen, biochemical, TR-FRET, GST-Vif 1-94, biotin-A3G peptide, dose response retest (AID 1117319;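 also: Vif residues 1-94 fused to GST binding biotinylated APOBEC3G peptide 110-148; 0% = full assay without inhibitor and 100% = GST in place of GST-Vif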)). Conditions: active compounds read high.

inhibition, inactive:
CCN(CC)CCn1c2c(c(SCC(=O)NCc3ccccc3)nc1=O)CCCC2 6.08%
O=C(NCCCN1CCN(CCCNC(=O)c2cccc([N+](=O)[O-])c2)CC1)c1cccc([N+](=O)[O-])c1 1.34%
Cc1nn(C)cc1/C=N/NC(=S)Nc1ccccc1 0.96%
C/C(N)=C(/C#N)C(=O)CSc1n[nH]c(-c2ccccc2Br)n1 10.4% and -7.5%
CCOC(=O)c1ccccc1NC(=O)[C@@H]1CCCN1C(=O)OC(C)(C)C 3.12%
CCN1C(=O)c2ccc(C(=O)NCc3ccc4c(c3)OCO4)cc2C1=O -10.4%
Cc1cc(C(F)(F)F)n2ncc(C(=O)O)c2n1 -3.78%
Cc1cc(C(F)(F)F)n2nc(C)c(-c3ccc(Cl)cc3)c2n1 -0.47%
CC(C)(C)C1=NN=C2c3ccccc3C(=O)C21 (configuration not stated) 6.1%
COCOCCn1cc(CN2CCS(=O)(=O)N(Cc3ccc(-c4ccc(Cl)cc4)cc3)C(C)C2=O)nn1 (configuration not stated) 1.6%
Cc1cc(C(=O)CC#N)c(C)n1-c1c(C)n(C)n(-c2ccccc2)c1=O 3.73%
CCOC(=O)c1cc(C)n(-c2c(C)n(C)n(-c3ccccc3)c2=O)c1C 2.99%
Cc1onc(-c2ccccc2Cl)c1C(=O)O/N=C(\N)c1ccccc1 -3.35%
COc1ccc2c(=O)c3c(=O)n(Cc4ccco4)c(-c4ccc(C)cc4)nc3oc2c1 -32.5%
COc1ccc2c(=O)c3c(=O)n(Cc4ccco4)c(-c4ccco4)nc3oc2c1 6.47%
COc1ccc2c(=O)c3c(=O)n(Cc4ccco4)c(-c4ccccc4)nc3oc2c1 -5.44%
COc1ccc2c(=O)c3c(=O)n(Cc4ccco4)c(C(C)C)nc3oc2c1 -5.33%
O=C(O)CCS(=O)(=O)Cc1ccccc1Cl 3.96%
CC(C)OC(=O)C1C(=O)CC(C)(O)C(C(=O)OC(C)C)C1c1ccccc1 (configuration not stated) -5.49%
O=C(N/N=C/c1c[nH]c2ccccc12)c1ccc([N+](=O)[O-])cc1Cl 2.78%
CCCCC(=O)NC(=S)Nc1ccccc1N1CCCCC1 1.96%
Cc1nc(SCC(=O)c2ccc(F)c(F)c2)[nH]c(=O)c1Oc1ccc(F)cc1 -1.47%
Cc1cc(N2C(=O)C(O)=C(C(=O)c3ccco3)C2c2ccc(O)cc2)no1 (configuration not stated) -5.88%
COc1cc(C2C(C(=O)c3ccc(C)o3)=C(O)C(=O)N2c2cc(C)on2)cc(Br)c1O (configuration not stated) 19.3%
COC(=O)c1ccc(COc2nc(C)cc(C)c2C#N)o1 2.74%
CCN(CC)S(=O)(=O)c1ccc(N2CCOCC2)c(NC(=O)CCC2CCCCC2)c1 -9.59%
O=C(O)c1ccccc1C(=O)N1CCN(c2ccccc2)CC1 3.73%
CCn1c(SCC(=O)N2CCN(c3ccccc3)CC2)nnc1-c1ccoc1C 7.37%
O=C(c1ccccc1C(=O)N1CCN(c2ccccc2)CC1)N1CCN(c2ccccc2)CC1 3.97%
COc1ccc(N2CCN(C(=O)CSc3ccccc3)CC2)cc1 30.3%
Cc1occc1-c1nnc(SCC(=O)N2CCN(c3ccc(F)cc3)CC2)n1C 8.11%
O=C(CCSc1ccccc1)N1CCN(c2ccccc2)CC1 -3.65%
CCc1nn2c(=O)cc(COc3ccc(/C=C4\C(=N)N5N=C(CC(C)C)SC5=NC4=O)cc3)nc2s1 9.59%
COc1ccc(OC)c(C2C(C(=O)c3cccs3)=C(O)C(=O)N2CCN(C)C)c1 (configuration not stated) 0.56%
CN1CCN(CCCNC(=O)c2ccc(/C=C3/Sc4ccccc4N(Cc4cccc(Cl)c4)C3=O)cc2)CC1 2.32%
O=C(C1=C[C@H](c2ccc(Br)cc2)C[C@H](OCc2ccc(CO)cc2)O1)N1CCOCC1 15.5%
Clc1ncc2[nH]cnc2n1 1.24%
COc1ccc(NC2CC(=O)N(CCc3ccccc3)C2=O)cc1 (configuration not stated) 25.7%
COc1cccc(NC2CC(=O)N(CCc3ccccc3)C2=O)c1 (configuration not stated) 1.52%
O=C(/C=C/c1ccc(F)cc1)c1cc(Br)ccc1O -1.23%
O=C(/C=C/c1ccc2c(c1)OCO2)c1ccc(O)cc1O 8.42%
Nc1ccccc1C(=O)/C=C/c1ccc2c(c1)OCO2 3.13%
COC(=O)/C=C/c1ccc2c(c1)OCO2 4.78%
O=C(/C=C/c1ccccc1)c1cc(Br)ccc(=O)c1O 24.6%
Cc1ccc(C(=O)C=Cc2ccc3c(c2)OCO3)c(C)c1 0.22%
COC(=O)c1ccccc1NC(=O)CSc1nnc(COc2cccc(OC)c2)n1C 0.63%
COc1ccc(CNC(=O)CSc2ncnc3ccccc23)cc1OC -8.65%
COc1ccc(N2CCN(CC(=O)Nc3ccc(SC(F)F)cc3)CC2)cc1 27.3%
N#Cc1c(NC(=S)NC(=O)Cc2cccs2)sc2c1CCCCC2 12.2%
COc1ccccc1N1CCN(C(=O)COc2ccc(S(=O)(=O)NC(C)C)cc2)CC1 0.75%
CN1CCC(N(C)C(=O)COc2ccccc2Cl)CC1 -7.89%
O=C(O)COc1ccccc1-c1ccccc1 -0.72%
N#Cc1ccc(C(=O)NC2CCCc3ccccc32)cc1 (configuration not stated) 5.64%
Cc1cn([C@H]2C[C@H](O)[C@@H](CNCc3ccc(F)c(N4CCOCC4)c3)O2)c(=O)[nH]c1=O -0.24%
CC(=O)Nc1ccccc1NC(=O)COc1cccc2ccccc12 -3.58%
COc1ccc(CCN=Cc2c(C)[nH]n(-c3ccc([N+](=O)[O-])cc3)c2=O)cc1OC 3.12%
Cc1ccc(S(=O)(=O)Nc2cccc(-n3cnnn3)c2)cc1 -12.1%
CC(=O)Nc1ccc(S(=O)(=O)Nc2cccc(-n3cnnn3)c2)cc1 -3.6%
NNC(=O)C1CC1c1ccc(Cl)cc1 (configuration not stated) -1.47%
CC(C)NC(=O)C1CCN(C2CCN(Cc3nc(C(C)C)cs3)CC2)CC1 10.5%
CC(=O)C(Sc1nc(NC(C)(C)C)nc(N(C)C)n1)C(C)=O -1.75%
O=C(CCNS(=O)(=O)c1ccc(Br)s1)Nc1ccc(Cl)cc1 -2.43%
CCOC(=O)c1ccc(CC(=O)c2ccc(O)cc2O)o1 16.6%
CCOC(=O)c1ccc(CC(=O)c2oc3cc(O)ccc3c2C)o1 29.3%
Cc1cc(O)cc(O)c1C(=O)Cc1ccccc1 31%
COC(=O)c1ccc(CC(=O)c2ccc(O)cc2O)o1 21.4%
Cc1onc(-c2c(Cl)cccc2Cl)c1C(N)=O 3.21%
Cc1nnc(-c2cccc(Br)c2)c2cn(-c3ccc(Br)cc3)nc12 -35.9%
CC(C)Oc1cc(NC(=O)CS(=O)(=O)CC(=O)N(C)C)c(Cl)cc1Cl 4.46%
O=C(COc1ccc2c(c1)CCC2)NCc1ccccc1 6.52%
COc1ccccc1CNC(=O)COc1ccc2c(c1)CCC2 -14.6%
COc1cccc(COC(=O)C2CC(=O)N(Cc3ccccc3)C2)c1OC (configuration not stated) 4.65%
Cc1cc2nc(C)n(CCCNC(=O)Nc3ccc(C#N)cc3)c2cc1C -0.77%
CCOc1ccc(NC(=O)NCCCn2c(C)nc3cc(C)c(C)cc32)cc1 3.24%
CCCCSc1nnc(CCCCCNC(=O)OC(C)(C)C)o1 1.82%
CN(C)S(=O)(=O)c1ccc(C(=O)OCC(=O)Nc2ccc(OC(F)F)cc2)cc1 -3.03%
NNC(=O)CCc1c[nH]c2ccccc12 1.22%
NC(=O)CCc1c[nH]c2ccccc12 14.6%
O=C(NC(=O)c1cccc(F)c1)Nc1nc(-c2ccc(F)cc2)cc(C(F)(F)F)n1 0.6%
Cc1nc([N+](=O)[O-])cn1CC(=O)c1ccc(F)cc1 -8.97%
CCn1c(SCC(=O)N2CCCc3ccccc32)nc2ccccc2c1=O -1.92%
CN(C(=O)c1ccccc1C(=O)OCC(=O)Nc1ccccc1)c1ccccc1 -8.92%
O=C(CCNS(=O)(=O)c1ccc(Br)s1)NCc1ccc2c(c1)OCO2 -6.46%
CCO[C@@H]1OC(C(=O)NCc2ccccc2)=C[C@H](c2coc3ccccc3c2=O)[C@H]1CCCO 6.31%
Cc1ccc(/C=C/C(=O)c2c(C)cc(C)[nH]c2=O)cc1 -2.58%
Cc1cc(C)c(C(=O)/C=C/c2cccs2)c(=O)[nH]1 1.47%
CCn1c(O)c(N=Nc2ccc(Cl)c(C(=O)O)c2)c2ccccc21 16%
O/N=C/c1nc2cc(Cl)ccc2o1 4.03%
CC(=O)N(C1=C(N)C(=O)c2ccccc2C1=O)c1ccccc1 4.9%
CC(=O)N(C1=C(N2CCOCC2)C(=O)c2ccccc2C1=O)c1ccc(C(=O)O)cc1 14.4%
COC(=O)c1[nH]c2c(c1C)C(=O)CC(c1ccc(OC)c(OC)c1)C2 (configuration not stated) -9.19%
C=CC[C@@H](CC(=O)N[C@H](CO)Cc1ccccc1)C(=O)N[C@@H](COC(=O)[C@@H](CC=C)CC(=O)OC(C)(C)C)Cc1ccccc1 -0.04%
